The text below walks through data of PubChem BioAssay AID1259417 (TB Discovery Research, Infectious Disease Research Institute, 2018).

Broadly, the inhibition is the drop in the measured response relative to a control, in per cent.

Molecules are shown by their SMILES. Hit rate of the full screen: of about 1,100 compounds, about 760 (69%) were called active. No rule for the calls is given here. So high a share suggests a set chosen from earlier hits. The list shows a part of the results.

The assay can be described thus: M. tuberculosis growth inhibition, HTS (AID 1259417).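 Also: bacteria grown with compound for 5 days at 37 °C.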 To be noted: stronger effect = higher value, concentration not given here.
Where [1] appears, read: M. tuberculosis DsRed fluorescence growth inhibition.
The mark [2] stands for this setting: M. tuberculosis growth inhibition.

`O=Cc1ccc2oc3nc4n(c(=O)c3c(=O)c2c1)CCCS4`: the inhibition reads like this: under setting [1], 96.9% (active); under setting [2], 95.6%.

For the compound `Cc1ccc(-c2nnc(NC(=O)c3ccccc3Br)o2)c(C)c1`, the inhibition is 6.55% (inactive) under setting [1] and 19.3% under setting [2].

Regarding `CC(=NNc1nc(=O)[nH]nc1C)c1ccccc1O`, the inhibition runs as follows: under setting [1], 98.6% (active); under setting [2], 98.8%.

As to `COc1ccc(CC2SC(=NN=Cc3ccccc3O)NC2=O)cc1` (configuration not stated), the inhibition runs as follows: under setting [1], 98.1% (active); under setting [2], 97.1%.

In the case of `O=C(Nc1nnc(C2=COCCO2)o1)c1cccc(Cl)c1`, the inhibition by setting is: under setting [1], 12.5% (inactive); under setting [2], 27.2%.

For the compound `COc1cccc(-n2nnnc2S(=O)(=O)Cc2ccccc2)c1`, the inhibition under setting [1] is 100% (active) and the inhibition under setting [2] worked out at 101%.

Regarding `CCC(C)NC(=O)c1ccc(NC(=O)C2(c3ccccc3)CCCC2)cc1` (configuration not stated), the inhibition reads like this: under setting [1], 31.9% (active); under setting [2], 42.8%.

Regarding `CC(C)(C)c1cc(Cl)ccc1OCCn1ccnc1`, the inhibition was 90.4% (active) under setting [1] and 95% under setting [2].

With `O=C(Nc1cccc(Cl)c1)c1cc(Br)ccc1Cl`, the inhibition is 76.3% (active) under setting [1] and 46.1% under setting [2].

`CN(C)CC1CC(C(C)(C)C)CCC1=O` (configuration not stated): the inhibition is 63.9% (active) under setting [1] and 85.1% under setting [2].

Regarding `O=C(c1ccc(Cl)cc1)c1ccc(OCC(O)CN2CCN(Cc3ccccc3)CC2)cc1` (configuration not stated), the inhibition by setting is: under setting [1], 8.82% (inactive); under setting [2], -14%.

Turning to `CCOC(=O)c1c(NC(=O)c2ccccc2C)sc(C)c1-c1ccc(OC)c(OC)c1`, the inhibition under setting [1] was -3.52% (inactive) and the inhibition under setting [2] was -17.9%.

`Cc1ccc2c(C)nc(Nc3nc(CSc4nc5ccccc5s4)cc(=O)[nH]3)nc2c1`: the inhibition is -4.65% (inactive) under setting [1] and -12.8% under setting [2].

Turning to `CC(=O)Oc1cccc2ccc(C=Cc3cccc(Br)c3)nc12`, the inhibition by setting is: under setting [1], 87.4% (active); under setting [2], 84%.

Take `Cc1ccc(Nc2nc(NCc3ccco3)c3ccccc3n2)cc1`: the inhibition is 69% (active) under setting [1] and 45.4% under setting [2].

Consider `Cc1ccc(-c2c[n+](CC(=O)Nc3nc(-c4ccc(F)cc4)cs3)c3n2CCC3)cc1`, for which the inhibition was 15.8% (inactive) under setting [1] and 14.8% under setting [2].

For the compound `COc1ccccc1NC(=O)CSc1nc2cc3ccccc3cc2[nH]1`, the inhibition runs as follows: under setting [1], -0.285% (inactive); under setting [2], -21.7%.

As for `C=CCOC(=O)COc1ccc2c(C)c(-c3ccccc3)c(=O)oc2c1`, the inhibition by setting is: under setting [1], 71.8% (active); under setting [2], 92.5%.

With `COC(=O)COc1ccc2c(-c3ccc(OC)cc3)cc(=O)oc2c1`, the inhibition runs as follows: under setting [1], 97.7% (active); under setting [2], 98.3%.

For the compound `CCn1nnc(NC(=O)COc2ccc(C3CCCCC3)cc2)n1`, the inhibition under setting [1] is 37% (active) and the inhibition under setting [2] came to 86.6%.

For `CCOC(=O)CSc1ccc(-c2nc3cc(C)c(C)cc3[nH]2)cn1`, the inhibition was 94.3% (active) under setting [1] and 96% under setting [2].

Take `COC(=O)CSc1nc2ccccc2nc1SCC(=O)OC`: the inhibition by setting is: under setting [1], 11.6% (active); under setting [2], 37.2%.

Take `COC(=O)COc1cccc(NC(=O)COc2ccccc2)c1`: the inhibition is 50% (active) under setting [1] and 64.5% under setting [2].

In the case of `CCC(=O)N1CCN(c2ccc(Cl)cc2NC(=O)CC23CC4CC(CC(C4)C2)C3)CC1`, the inhibition by setting is: under setting [1], 6.85% (inactive); under setting [2], 6.57%.

With `COC(=O)c1c(-c2ccccc2)csc1NC(=O)c1cc(OC)cc(OC)c1`, the inhibition is, setting by setting: under setting [1], 4.19% (inactive); under setting [2], -6.55%.

For `COc1ccc(Cl)cc1NC(=O)CC12CC3CC(CC(C3)C1)C2`, the inhibition under setting [1] was 10.7% (inactive) and the inhibition under setting [2] was 2.06%.

In the case of `CC1CC(C)CN(C(=O)COC(=O)c2cc3ccccc3cc2O)C1` (configuration not stated), the inhibition under setting [1] was 36.3% (active) and the inhibition under setting [2] came to 90.7%.

Consider `O=C(Nc1nnc(-c2ccco2)o1)c1ccc(Oc2ccccc2)cc1`, for which the inhibition is 70.2% (active) under setting [1] and 86.6% under setting [2].

With `O=c1c2ccccc2nc(C=Cc2ccc([N+](=O)[O-])o2)n1-c1cccc(O)c1`, the inhibition was 6.18% (inactive) under setting [1] and -1.52% under setting [2].

On to `COC(=O)COc1ccc(-c2ccc(C)cc2)cc1`, for which the inhibition was 35.7% (active) under setting [1] and 70.9% under setting [2].

In the case of `CC(=O)c1ccc(NC(=O)Nc2cc(OCC(F)(F)F)cc(OCC(F)(F)C(F)F)c2)cc1`, the inhibition is 1.19% (inactive) under setting [1] and 22.7% under setting [2].

As for `CC(C)C(=O)N1CCN(c2ccccc2NC(=O)c2ccc([N+](=O)[O-])o2)CC1`, the inhibition runs as follows: under setting [1], 19.7% (inactive); under setting [2], 5.43%.

On to `O=c1c2ccccc2[nH]c(=S)n1CCCN1CCN(c2cccc(Cl)c2)CC1`, for which the inhibition under setting [1] was 14.1% (inactive) and the inhibition under setting [2] is -11.2%.

Consider `O=C(NCCSc1c(-c2ccccc2)[nH]c2ccccc12)c1cc2ccccc2oc1=O`, for which the inhibition was -6.27% (inactive) under setting [1] and -5.81% under setting [2].

`Oc1ccc(CNc2ccccc2O)cc1`: the inhibition runs as follows: under setting [1], 98.3% (active); under setting [2], 97.3%.

Take `O=C(Nc1nnc(-c2ccc3c(c2)CCCC3)o1)c1ccccc1Br`: the inhibition is 2.76% (inactive) under setting [1] and -9.29% under setting [2].

On to `Oc1ccc(CSc2ccccc2)c2cccnc12`, for which the inhibition runs as follows: under setting [1], 29% (active); under setting [2], 45.1%.

`O=C(CC12CC3CC(CC(C3)C1)C2)Nc1ccc2c(c1)OCCO2`: the inhibition by setting is: under setting [1], 40.1% (active); under setting [2], 16.6%.

As for `CCCCOc1ccc(C(=O)Nc2nnc(-c3ccco3)o2)cc1`, the inhibition under setting [1] is 44.2% (active) and the inhibition under setting [2] is 26%.

Turning to `CCOC(=O)Cn1nnc(-c2ccc(OCc3ccccc3F)cc2)n1`, the inhibition is, setting by setting: under setting [1], 50% (active); under setting [2], 91.6%.

With `CC1CCC(C(C)C)C(OC(=O)Cn2c(-c3ccc(F)cc3)[n+](C)c3ccccc32)C1` (configuration not stated), the inhibition is, setting by setting: under setting [1], 94.3% (active); under setting [2], 97.5%.

As for `COc1ccccc1NC(=O)CSc1nc(-c2ccccc2)cc(C(F)(F)F)c1C#N`, the inhibition under setting [1] is 0.888% (inactive) and the inhibition under setting [2] was 24.8%.

Regarding `O=C(COc1ccc(Cl)cc1)Nc1ccc(Cc2ccncc2)cc1`, the inhibition under setting [1] is -0.257% (inactive) and the inhibition under setting [2] was -2.75%.

As to `CC(C(=O)OCc1ccccc1)n1cnc2scc(-c3ccc(Br)cc3)c2c1=O` (configuration not stated), the inhibition runs as follows: under setting [1], -4.93% (inactive); under setting [2], -4.92%.

For the compound `Cc1cccc(OCC(O)CN2CCN(CCN3C(=O)c4cccc5cccc(c45)C3=O)CC2)c1C` (configuration not stated), the inhibition by setting is: under setting [1], 3.21% (inactive); under setting [2], -19.3%.

For the compound `CCc1cccc2c(C(=O)COC(=O)c3ccc([N+](=O)[O-])s3)c[nH]c12`, the inhibition under setting [1] is 91.9% (active) and the inhibition under setting [2] turned out to be 95.3%.
